From publication PMC7862700, “An all-to-all approach to the identification of sequence-specific readers for epigenetic DNA modifications on cytosine”

Columns and labels:
Assay in all cases: DAPPL (digital affinity profiling via proximity ligation, sequencing); 10 mM Tris-HCl pH 7.5, 50 mM NaCl, 1 mM DTT, 4% glycerol, room temperature, 30 min; GST-TFs on glutathione beads, 16-mer random dsDNA library, 0.1% formaldehyde crosslink after washing; high values mean tight binding
Conditions in all cases: protein: recombinant; tags: N-terminal GST; dsDNA, one strand shown
[1] = target: T1, ETV2 (Homo sapiens, UniProt O00321 1-342)
T1 sequence: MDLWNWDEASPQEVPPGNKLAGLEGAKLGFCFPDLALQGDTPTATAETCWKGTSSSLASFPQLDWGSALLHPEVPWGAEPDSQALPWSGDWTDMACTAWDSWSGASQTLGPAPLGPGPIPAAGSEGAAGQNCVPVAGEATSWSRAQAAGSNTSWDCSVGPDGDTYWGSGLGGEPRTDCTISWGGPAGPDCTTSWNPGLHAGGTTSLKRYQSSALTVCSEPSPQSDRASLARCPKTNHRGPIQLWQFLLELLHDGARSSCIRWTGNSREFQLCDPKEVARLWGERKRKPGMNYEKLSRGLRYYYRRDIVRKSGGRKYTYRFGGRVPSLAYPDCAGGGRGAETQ
Outline: (§1)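 Sequencing on an Illumina NextSeq500 followed washing, crosslinking with 0.1% formaldehyde, proximity ligation (BsaI/T4 ligase, 1 h, 37 °C) and PCR amplification of pools that had been incubated for 30 min at room temperature with 200 nmole of a random double-stranded 16-mer DNA library in Tris/NaCl/DTT/glycerol buffer. Each pool held DNA-barcoded human transcription factors, expressed in yeast as GST fusions and captured on glutathione beads, plus a tag-only sample. Binding signal is a hexamer's read frequency for a factor divided by its frequency in the tag-only sample.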

[2] = target: T2, ELF3 (Homo sapiens, UniProt P78545 1-371)
T2 sequence: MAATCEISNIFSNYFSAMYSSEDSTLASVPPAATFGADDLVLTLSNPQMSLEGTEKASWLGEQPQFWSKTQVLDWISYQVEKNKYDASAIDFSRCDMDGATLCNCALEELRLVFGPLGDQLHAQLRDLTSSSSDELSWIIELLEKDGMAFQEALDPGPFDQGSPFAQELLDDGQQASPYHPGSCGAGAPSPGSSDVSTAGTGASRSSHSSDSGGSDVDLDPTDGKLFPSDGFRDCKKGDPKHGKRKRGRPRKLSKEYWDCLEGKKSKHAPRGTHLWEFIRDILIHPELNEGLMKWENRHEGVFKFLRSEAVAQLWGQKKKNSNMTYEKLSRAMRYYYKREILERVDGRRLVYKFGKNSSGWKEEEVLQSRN
Outline: as §1

[3] = target: ETV1 (Homo sapiens, UniProt P50549 1-477)
Chain of ETV1 (P50549 whole entry): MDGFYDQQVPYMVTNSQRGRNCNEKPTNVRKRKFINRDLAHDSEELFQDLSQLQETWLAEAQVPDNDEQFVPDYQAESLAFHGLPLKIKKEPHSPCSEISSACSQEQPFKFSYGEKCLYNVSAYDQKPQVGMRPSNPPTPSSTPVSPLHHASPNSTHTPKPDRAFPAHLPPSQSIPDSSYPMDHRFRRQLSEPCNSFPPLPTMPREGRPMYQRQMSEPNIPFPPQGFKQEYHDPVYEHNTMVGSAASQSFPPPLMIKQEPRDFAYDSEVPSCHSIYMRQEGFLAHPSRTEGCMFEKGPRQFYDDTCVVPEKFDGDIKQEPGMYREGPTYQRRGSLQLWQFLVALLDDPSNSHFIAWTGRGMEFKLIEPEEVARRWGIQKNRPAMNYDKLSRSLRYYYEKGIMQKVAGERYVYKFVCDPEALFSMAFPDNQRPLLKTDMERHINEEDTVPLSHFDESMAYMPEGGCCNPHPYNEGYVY
Outline: as §1

[4] = target: T3, ERF (Homo sapiens, UniProt P50548 1-548)
T3 sequence: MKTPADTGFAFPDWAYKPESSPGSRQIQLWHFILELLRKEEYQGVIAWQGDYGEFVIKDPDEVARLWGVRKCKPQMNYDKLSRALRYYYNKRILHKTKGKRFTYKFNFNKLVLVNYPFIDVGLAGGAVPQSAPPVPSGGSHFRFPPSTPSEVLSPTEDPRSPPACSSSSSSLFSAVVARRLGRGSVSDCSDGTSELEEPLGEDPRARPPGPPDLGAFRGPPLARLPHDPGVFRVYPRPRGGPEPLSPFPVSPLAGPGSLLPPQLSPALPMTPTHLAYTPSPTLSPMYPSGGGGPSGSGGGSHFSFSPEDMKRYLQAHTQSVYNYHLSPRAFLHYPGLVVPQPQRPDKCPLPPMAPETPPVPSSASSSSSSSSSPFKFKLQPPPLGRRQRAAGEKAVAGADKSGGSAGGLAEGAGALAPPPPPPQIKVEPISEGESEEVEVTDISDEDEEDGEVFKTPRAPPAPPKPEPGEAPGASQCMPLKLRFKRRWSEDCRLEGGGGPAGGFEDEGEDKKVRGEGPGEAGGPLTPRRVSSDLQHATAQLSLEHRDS
Outline: as §1

[5] = target: T4, ETV3L (Homo sapiens, UniProt Q6ZN32 1-361)
T4 sequence: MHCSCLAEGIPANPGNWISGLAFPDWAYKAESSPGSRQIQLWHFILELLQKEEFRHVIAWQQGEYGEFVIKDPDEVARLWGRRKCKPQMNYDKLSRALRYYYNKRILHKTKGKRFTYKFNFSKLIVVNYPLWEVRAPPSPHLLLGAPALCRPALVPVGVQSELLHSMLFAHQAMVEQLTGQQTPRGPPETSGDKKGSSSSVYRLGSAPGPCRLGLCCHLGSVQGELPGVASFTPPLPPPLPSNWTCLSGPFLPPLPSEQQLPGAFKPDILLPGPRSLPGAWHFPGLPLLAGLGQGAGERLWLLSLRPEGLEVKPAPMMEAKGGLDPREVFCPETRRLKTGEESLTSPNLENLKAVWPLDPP
Outline: as §1

[6] = target: T5, ETS2 (Homo sapiens, UniProt P15036 1-469)
T5 sequence: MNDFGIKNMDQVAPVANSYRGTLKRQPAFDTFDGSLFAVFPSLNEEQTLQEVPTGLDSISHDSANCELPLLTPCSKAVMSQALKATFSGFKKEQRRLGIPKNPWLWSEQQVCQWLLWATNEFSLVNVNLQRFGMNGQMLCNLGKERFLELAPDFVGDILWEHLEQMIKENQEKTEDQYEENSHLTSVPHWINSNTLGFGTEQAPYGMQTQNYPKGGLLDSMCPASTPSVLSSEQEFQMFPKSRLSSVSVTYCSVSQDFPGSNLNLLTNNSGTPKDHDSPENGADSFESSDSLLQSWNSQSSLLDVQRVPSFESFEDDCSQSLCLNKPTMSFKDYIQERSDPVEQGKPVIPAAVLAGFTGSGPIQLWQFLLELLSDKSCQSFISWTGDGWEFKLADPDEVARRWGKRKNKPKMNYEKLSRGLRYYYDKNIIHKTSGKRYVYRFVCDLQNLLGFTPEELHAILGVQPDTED
Outline: as §1

[7] = target: T6, SPDEF (Homo sapiens, UniProt O95238 1-335)
T6 sequence: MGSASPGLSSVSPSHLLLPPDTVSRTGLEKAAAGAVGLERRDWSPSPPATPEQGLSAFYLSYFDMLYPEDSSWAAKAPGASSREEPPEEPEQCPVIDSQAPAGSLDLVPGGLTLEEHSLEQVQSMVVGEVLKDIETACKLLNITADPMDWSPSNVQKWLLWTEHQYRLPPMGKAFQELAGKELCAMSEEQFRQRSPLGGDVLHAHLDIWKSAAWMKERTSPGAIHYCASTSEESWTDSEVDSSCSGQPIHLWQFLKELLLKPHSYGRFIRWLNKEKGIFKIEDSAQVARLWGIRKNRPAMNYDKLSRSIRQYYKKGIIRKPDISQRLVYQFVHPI
Outline: as §1

[8] = target: T7, ETV7 (Homo sapiens, UniProt Q9Y603 1-341)
T7 sequence: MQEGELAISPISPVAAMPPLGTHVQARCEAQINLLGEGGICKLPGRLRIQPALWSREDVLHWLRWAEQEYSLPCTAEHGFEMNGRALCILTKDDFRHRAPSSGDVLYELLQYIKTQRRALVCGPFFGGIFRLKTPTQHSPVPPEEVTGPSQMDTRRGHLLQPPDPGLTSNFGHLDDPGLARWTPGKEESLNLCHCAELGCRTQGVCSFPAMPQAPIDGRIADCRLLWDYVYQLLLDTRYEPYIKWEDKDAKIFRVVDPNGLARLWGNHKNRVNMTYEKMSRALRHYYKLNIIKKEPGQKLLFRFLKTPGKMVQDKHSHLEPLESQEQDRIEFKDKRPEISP
Outline: as §1

[9] = target: T8, ETV3 (Homo sapiens, UniProt P41162-2 1-143)
T8 sequence: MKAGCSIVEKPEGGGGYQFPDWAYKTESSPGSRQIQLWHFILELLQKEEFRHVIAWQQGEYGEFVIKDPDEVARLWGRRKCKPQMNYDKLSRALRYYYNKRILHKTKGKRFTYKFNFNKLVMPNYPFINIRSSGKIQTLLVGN
Outline: as §1

[10] = target: ETV6 (Homo sapiens, UniProt P41212 1-452)
Chain of ETV6 (P41212 whole entry): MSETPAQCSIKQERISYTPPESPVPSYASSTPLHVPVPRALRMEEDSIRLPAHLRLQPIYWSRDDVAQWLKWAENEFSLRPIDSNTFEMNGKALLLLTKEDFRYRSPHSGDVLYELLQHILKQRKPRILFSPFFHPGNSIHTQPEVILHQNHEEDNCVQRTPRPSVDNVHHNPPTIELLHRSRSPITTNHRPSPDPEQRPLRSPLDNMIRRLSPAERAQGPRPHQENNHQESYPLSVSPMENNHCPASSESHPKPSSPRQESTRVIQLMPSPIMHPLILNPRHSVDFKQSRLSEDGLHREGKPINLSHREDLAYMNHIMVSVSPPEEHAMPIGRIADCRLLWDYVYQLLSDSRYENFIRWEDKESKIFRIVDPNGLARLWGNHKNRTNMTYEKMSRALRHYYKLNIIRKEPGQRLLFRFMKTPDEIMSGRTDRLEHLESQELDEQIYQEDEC
Outline: as §1

In the case of GTTGAC, the binding signal [1] is reported as 1.07 fold enrichment (6-mer frequency, TF over GST control), the binding signal [2] is reported as 1.09 fold enrichment (6-mer frequency, TF over GST control) and the binding signal [3] is reported as 1.06 fold enrichment (6-mer frequency, TF over GST control). For the same sequence, the binding signal [4] was 1.43 fold enrichment (6-mer frequency, TF over GST control), the binding signal [5] was 1.19 fold enrichment (6-mer frequency, TF over GST control) and the binding signal [6] was 1.17 fold enrichment (6-mer frequency, TF over GST control). For the same sequence, the binding signal [7] was 1.07 fold enrichment (6-mer frequency, TF over GST control), the binding signal [8] was 1.19 fold enrichment (6-mer frequency, TF over GST control) and the binding signal [9] was 1.04 fold enrichment (6-mer frequency, TF over GST control). For the same sequence, the binding signal [10] was 1.21 fold enrichment (6-mer frequency, TF over GST control).
